# Inconclusive results are not listed. Unmarked numbers belong to inactive results. The source made the active and inactive calls. Calls come from the whole dose curve; as a rule, active = well fitted activation curve with a large enough effect in the signal ratio in the repeat runs (not every such curve was filed as active); inconclusive = weak or mixed curves; inactive = flat fitted curve, though single readings scatter; the % refers to the signal ratio.
# Test: p53 small molecule agonists, cell-based qHTS assay (AID 1963582)
# Conditions: HCT-116 p53RE-bla reporter, beta-lactamase FRET ratio, 16 h; series mostly up to 66 µM; activation: at the top concentration
# Text: National Center for Advancing Translational Sciences [NCATS]
# Division of Preclinical Innovation [DPI]
# U.S. Environmental Protection Agency [EPA]
# National Institutes of Environmental Health Sciences [NIEHS]
# National Toxicology Program [NTP]
# U.S. Food and Drug Administration [FDA]
# p53, a tumor suppressor protein, is activated following cellular insult, including DNA damage and other cellular stresses. The activation of p53 regulates cell fate by inducing DNA repair, cell cycle arrest, apoptosis, or cellular senescence. The activation of p53, therefore, is a good indicator of DNA damage and other cellular stresses. […] The activation of the reporter gene under culture conditions can be detected by fluorescence intensity. This cell line was used to screen the Tox21 10K compound library in a 1536-well plate format and to identify agonists that activate the p53 signaling pathway.
# Tox21 Assay Protocol Summary:
# The p53RE-bla cells were dispensed at 4,000 cells/5 ul/well in 1536-well black wall/clear bottom plates using a Multidrop dispenser. After the assay plates were incubated at a 37 C/5% CO2 incubator for 5 hours, 23 nL of compounds dissolved in DMSO, positive controls or DMSO only was transferred to the assay plate by a pin tool. The plates were incubated at 37 C for 16 hours. After 1 uL of LiveBLAzerTM B/G FRET substrate was added using a Flying Reagent Dispenser, the plates were incubated at room temperature for 2 hours, and fluorescence intensity was measured by an Envision plate reader.
# % is set by controls: 0 for no effect and ±100 for the full control effect; potency is the fitted concentration of half-maximal effect.
Structure (SMILES),activation,Potency
CCC(C)O (stereo not given),0.281%,–
Cc1nc(Nc2ncc(C(=O)Nc3c(C)cccc3Cl)s2)cc(N2CCN(CCO)CC2)n1,-3.6% [at 30.3 µM],–
COc1cc(C=C2CCC/C(=C\c3ccc(O)c(OC)c3)C2=O)ccc1O,-6.29% [at 30.3 µM],–
CCCCCC[C@@H](O)C/C=C\CCCCCCCC(=O)OC,0.682%,–
Cc1ccccc1C(=O)Nc1ccc(C(=O)N2CCCC(O)c3cc(Cl)ccc32)c(C)c1 (stereo not given),-5.86% [at 30.3 µM],–
NC(N)=N/N=C/c1c(Cl)cccc1Cl,0.315% [at 30.3 µM],–
CCOC(=O)COc1ccc2c(c1)CC(NCC(O)c1cccc(Cl)c1)CC2 (stereo not given),0.121%,–
CCCC(CC)c1ccccc1 (stereo not given),0.25%,–
CO[Si](OC)(c1ccccc1)c1ccccc1,0.227%,–
CC(CN=Cc1ccccc1O)N=Cc1ccccc1O (stereo not given),-1.34%,–
CC(C)NC[C@@H](O)COc1cccc2ccccc12,-0.629% [at 30.3 µM],–
Cc1cc(O)c2ccccc2c1O,-0.725% [at 30.3 µM],–
O=c1[nH]c(=O)n([C@H]2C[C@H](O)[C@@H](CO)O2)cc1F,–,0.446 µM (active)
NC(=O)CCCCC1CCSS1 (stereo not given),0.878% [at 30.3 µM],–
OCCOCC#CCOCCO,-0.736%,–
CC1=CC(=C(c2ccc(N)cc2)c2ccc(N)cc2)C=CC1=N,-2.87% [at 5.99 µM],–
Cc1ccc(O)c(C(=O)c2ccccc2)c1,4.37%,–
CC(=O)c1ccc2c(c1)N(CCCN(C)C)c1ccccc1S2,-0.0411% [at 30.3 µM],–
Nc1ccc([N+](=O)[O-])cc1O,4.66%,–
CCCCC(CC)CNC(=O)CC(C)OC(=O)CCC(=O)O (stereo not given),-3% [at 30.3 µM],–

Structure (SMILES),activation,Potency
O=S(=O)(O)c1cc(S(=O)(=O)O)c2c(N=Nc3ccccc3)c(O)ccc2c1,–,inactive
CO[C@@]12[C@H](COC(N)=O)C3=C(C(=O)C(C)=C(N)C3=O)N1C[C@@H]1N[C@@H]12,–,15.8 µM (active)
CCCCOC(=O)c1ccccc1C(=O)OCC(CC)CCCC (stereo not given),-5.35%,–
O=C1CCC/C=C\CCCCCCCCCC1,-5.32%,–
CN1CCN(c2ccccc2/C=C2\SCCN(c3ccc(Cl)c(Cl)c3)C2=O)CC1,-4.79%,–
O=C(O)COC(=O)Cc1ccccc1Nc1c(Cl)cccc1Cl,5.15% [at 30.3 µM],–
C[C@H]1[C@H](NC(=O)/C(=N/OC(C)(C)C(=O)O)c2csc(N)n2)C(=O)N1S(=O)(=O)O (stereo in doubt),1.68% [at 30.3 µM],–
CC[N+](CC)(CC)CCOc1ccc(/C=C/c2ccccc2)cc1,0.126% [at 30.3 µM],–
CCCCCCCCCCCCCCCC(=O)OC/C=C(C)/C=C/C=C(C)/C=C/C1=C(C)CCCC1(C)C,-2.99%,–
C=CC(=O)OCCOc1ccccc1,-0.911%,–
COc1ccc(NC(=O)CC(C)=O)cc1,0.0132%,–
CC(=O)O[Si](C)(OC(C)=O)OC(C)=O,-1.48%,–
Oc1cc2c(cc1O)[C@H]1c3ccc(O)c(O)c3OC[C@@]1(O)C2,-6.25%,–
CO,2.16%,–
Clc1ccc2nsnc2c1NC1=NCCN1,0.437% [at 30.3 µM],–
C1CCOC1,-2.25%,–
CC1=CC=C(C(C)C)CC1,0.0383%,–
C[C@H]1c2cccc(O)c2C(O)=C2C(=O)[C@]3(O)C(O)=C(C(N)=O)C(=O)[C@@H](N(C)C)[C@@H]3[C@@H](O)[C@@H]21,-4.78% [at 30.3 µM],–
NS(=O)(=O)c1ccc(C(=O)O)cc1,-1.71% [at 30.3 µM],–
CCCCCCCCCCCC(=O)OCC,1.76%,–

# From PubChem BioAssay (Tox21)
